Source: ChEMBL document CHEMBL3433997, “St. Jude Leishmania screening dataset” (2016)

Legend:
Assay type in all cases: functional
[1] = target: Solute carrier family 2, facilitated glucose transporter member 1 (Homo sapiens) (UniProt P11166); assay: ST_JUDE_LEISH: Cytotoxicity at 2uM final concentration against transgenic Leishmania Mexicana promastigotes LmGLUT1 that are glucose transport deficient and complemented with the human glucose transporter GLUT1. Activity is measured by DNA content using SYBR green in vitro
Sequence of Solute carrier family 2, facilitated glucose transporter member 1 (Homo sapiens) (P11166 whole entry): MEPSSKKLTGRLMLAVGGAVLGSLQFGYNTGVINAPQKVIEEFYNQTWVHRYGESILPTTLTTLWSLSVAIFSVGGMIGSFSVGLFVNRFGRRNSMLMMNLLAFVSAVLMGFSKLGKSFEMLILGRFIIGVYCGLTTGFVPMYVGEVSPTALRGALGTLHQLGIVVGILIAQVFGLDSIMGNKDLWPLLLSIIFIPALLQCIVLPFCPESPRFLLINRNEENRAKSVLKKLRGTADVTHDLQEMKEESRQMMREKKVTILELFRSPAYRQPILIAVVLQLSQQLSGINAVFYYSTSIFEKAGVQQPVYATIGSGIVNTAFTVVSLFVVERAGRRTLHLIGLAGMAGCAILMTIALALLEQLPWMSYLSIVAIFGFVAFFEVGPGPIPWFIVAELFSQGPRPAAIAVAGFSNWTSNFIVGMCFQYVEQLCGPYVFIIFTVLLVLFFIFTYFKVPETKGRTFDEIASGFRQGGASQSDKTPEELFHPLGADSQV

[2] = target: Hexose transporter 1 (Plasmodium falciparum) (UniProt O97467); assay: ST_JUDE_LEISH: Cytotoxicity at 2uM final concentration against transgenic Leishmania Mexicana promastigotes LmPfHT that are glucose transport deficient and complemented with the Plasmodium falciparum hexose transporter. Activity is measured by DNA content using SYBR green in vitro
[3] = target: Glucose transporter (Leishmania mexicana) (UniProt O61059); assay: ST_JUDE_LEISH: Cytotoxicity at 2uM final concentration against transgenic Leishmania Mexicana promastigotes LmGT2 that are glucose transport deficient and complemented with the L. Mexicana glucose transporter 2. Activity is measured by DNA content using SYBR green in vitro

Row | Structure (SMILES) | inhibition [1] [%] | inhibition [2] [%] | inhibition [3] [%]
1 | CCC(CC)n1cc2c(ccc3nc(N)nc(N)c32)n1 | -1.92 | -0.91 | -4.05
2 | COc1ccccc1NC(=O)Nc1ccc(-c2ccc(-c3nc4cc(C(F)(F)F)ccc4[nH]3)cc2)cc1 | 9.03 | 4.25 | 2.26
3 | Cc1cc(CNC(c2ccccc2)C2CCC2)cc(C)c1O (stereo unspecified) | 14.2 | 14.3 | 10.1
4 | Cc1ccc(C)c(C2CCN(CCCCNC(=O)c3ccc(NC(=O)c4ccc(Cl)cc4)cc3)CC2)c1 | -1.18 | 0.21 | 0.05
5 | Nc1ccc(-c2ccc(NC(=O)Nc3cc(C(F)(F)F)ccc3F)cc2)cn1 | 7.37 | 4.54 | 2.2
6 | Cc1cc(NC(=O)Nc2ccc3sccc3c2)c2ccccc2n1 | 2.24 | 2.66 | 0.53
7 | Cc1ccc(NC(=O)Nc2ccc(Cl)cc2)cc1-c1cccc(C(=O)Nc2ccc(F)cc2)c1 | -1.9 | 2.5 | 5.14
8 | CCOc1cc(Cc2cnc(N)nc2N)cc(OC)c1OC | -1.63 | -0.5 | -0.04
9 | N=c1ccn(CC(=NO)c2ccc(Cl)c(Cl)c2)cc1 | 0.09 | 2.8 | 0.32
10 | O=c1cc(NCCCNCc2cccc(Oc3ccccc3)c2)[nH]c2ccccc12 | 4.28 | 2.68 | 3.25
11 | CCN1CCN(c2cc(C)c3cc(NC(=O)c4cccc([N+](=O)[O-])c4)ccc3n2)CC1 | -0.98 | 0.44 | -1.42
12 | COC(=O)CCCOc1cc(Cc2cnc(N)nc2N)cc(OC)c1OC | 7.51 | 6.32 | 9.19
13 | CCCCCCCNCCNc1cc(C)nc2ccccc12 | 2.03 | 7.41 | 2.79
14 | CCCN1CCN(CCNC(=O)c2cccc(Nc3nccc(Nc4ccc(Oc5ccccc5)cc4)n3)c2)CC1 | 0.38 | 0.74 | 1.04
15 | OC(CNc1cccc(Cl)c1)Cn1c2ccc(Cl)cc2c2cc(Cl)ccc21 (stereo unspecified) | 3.75 | 1.59 | 2.34
16 | O=C(Nc1ccc(Cl)cc1)Nc1nc2cc([N+](=O)[O-])ccc2[nH]1 | 0.18 | 0.01 | 0.02
17 | CCC(C)(CC)C(=O)n1ncc2c3c(N)nc(N)nc3ccc21 | 65.8 | 79.2 | 58.6
18 | CC[C@H](C)CNC(=O)c1ccnc(-c2ccc(CNC3Cc4ccccc4C3)cc2)c1 | 0.15 | 0.08 | -0.69
19 | N=C(N)NN=CC(=O)Nc1ccc(Cl)c(C(F)(F)F)c1 | 8.87 | 7.04 | 9.08
20 | COc1ccc(N(C)Cc2cnc3nc(N)nc(N)c3n2)cc1 | 1.5 | 1.84 | 2.61
21 | CCC1CN2CCc3c([nH]c4ccc(OC)cc34)C2CC1CC1NCCc2cc(OC)c(OC)cc21 (stereo unspecified) | 3.04 | 3.2 | 4.05
22 | CCCCNc1nc(NCCCC)c2c(C)c(Cc3ccccc3)c(NCCCC)nc2n1 | 39.8 | 43.6 | 12.3
23 | O=C(Nc1ccc2c(c1)CCC2)N[C@H]1CCN(Cc2ccc(OCCCN3CCCCC3)cc2)C1 | 1.25 | 2.37 | 2.47
24 | Cc1nnsc1C(=O)Nc1cccc(-c2ccc(-c3nc4ccccc4[nH]3)cc2)c1 | 7.04 | 9.93 | 4.11

Row | Structure (SMILES) | inhibition [1] [%] | inhibition [2] [%] | inhibition [3] [%]
25 | Cn1ccnc1-c1nc2ccccn2c1NCC(=O)Nc1ccccc1N1CCCCC1 | -1.68 | -2.15 | 0.02
26 | O=C(Nc1cccc(-c2ccc(-c3nc4cc(F)ccc4[nH]3)cc2)c1)c1ccoc1 | 1.01 | 1.14 | -0.42
27 | CCNc1cc(C(=O)N[C@@H](Cc2ccccc2)[C@H](O)CNCc2cccc(OC)c2C)cc(N2CCCCS2(=O)=O)c1 | 1.82 | 1.66 | 2.02
28 | Cc1cccc(CN2CCC(CNC(=O)c3cc4c(-c5ccccc5F)nn(C)c4s3)CC2)c1 | 4.22 | 3.22 | 2.82
29 | COc1ccc(CNC2CCN(C)CC2)cc1-c1ccc(S(=O)(=O)NCCN2CCCC2)s1 | -3.47 | -0.23 | -2.9
30 | C=CCc1cc(Cc2cnc(N)nc2N)c2ccc(C)nc2c1O | 2.17 | 1.88 | 0.24
31 | O=C(Nc1ccc2c(c1)CN(Cc1ccc(N3CCCC3)o1)CCC2)c1cncs1 | 1.6 | 1.62 | -0.45
32 | Cc1nc(-c2nc(N3CCC(C(N)=O)CC3)ncc2-c2ccsc2)sc1C | 8.94 | 7.69 | 6.73
33 | COc1ccc(-n2nc(C(=O)NCc3ccccc3OC)c3ccccc3c2=O)cc1 | 8.08 | 6.04 | 2.98
34 | C=CCN1CCC(N(Cc2cccc(Oc3ccccc3)c2)C(=O)C(c2ccccc2)c2ccccc2)CC1 | -1.05 | -2.14 | -2.94
35 | CC(C)(C)OC(=O)N1CCC(C2CCN(C(=O)OC(C)(C)C)CC2)CC1 | -2.91 | -1.6 | -1.48
36 | C[C@H](NC(=O)c1c(CN2CCC(NC(=O)CC(C)(C)C)CC2)c(-c2cccs2)nc2ccccc12)C1CCCCC1 | 2.07 | 1.16 | 0.4
37 | CCN(CC)CCNC(=O)c1ccc(N/C=C2\C(=O)Nc3ccc(S(=O)(=O)Cc4c(Cl)cccc4Cl)cc32)cc1 | -0.98 | -0.63 | -1.08
38 | CCCCCCN1CCCN(Cc2cccc(NC(=O)c3cc4ccccc4s3)c2)CC1 | 2.73 | 3.42 | 0.46
39 | Cn1cc(-c2ccnc3[nH]c(-c4cccc(CNC5CCC(O)CC5)c4)cc23)cn1 (stereo unspecified) | 0.39 | 1.89 | 3.37
40 | COc1cc(N)cc2sc(N)nc12 | -1.04 | 0.54 | 0.08
41 | CCC(C)c1ccc(O)c(NC(=O)c2cncc(Br)c2)c1 (stereo unspecified) | -0.89 | 0.04 | -2.07
42 | Cc1cccc2nc(-c3ccc(-c4ccc(CNCC5CCCO5)cc4)cc3)[nH]c12 (stereo unspecified) | 16.3 | 14.9 | 6.42
43 | Cc1cc2nc(-c3ccc(C(=O)NCc4ccc(Cl)c(Cl)c4)cc3)[nH]c2cc1C | 4.77 | 4.64 | 2.9
44 | Cc1nc(O)c2c(ccc3ccc(CNc4ccc(C(=O)N[C@@H](CCC(=O)O)C(=O)O)cc4)cc32)n1 | 0.64 | 2.36 | 1.05
45 | CC(C)c1ccc(NC(=O)c2ccc(C(=O)NC3CCN(CC4CCCCC4)C3)cc2)cc1 (stereo unspecified) | 3.72 | 4.18 | 3.15
46 | O=C(NCC(CCCN1CCC(c2c[nH]c3ccccc23)CC1)c1ccccc1)Nc1ccc(Cl)c(Cl)c1 (stereo unspecified) | 4.09 | 2.82 | 2.69
47 | COc1ccc(-c2cc(C(F)(F)F)n3ncc(C(=O)Nc4cc(C)ccc4O)c3n2)cc1OC | 4.34 | 2.45 | 0.56
48 | O=C(Nc1cccc(-c2ccc(-c3nc4ccccc4[nH]3)cc2)c1)Nc1ccc(F)c(F)c1F | -2.14 | 1.23 | 2.03

Row | Structure (SMILES) | inhibition [1] [%] | inhibition [2] [%] | inhibition [3] [%]
49 | O=C(Nc1ccc(-c2ccc(-c3nc4ccccc4[nH]3)cc2)cc1)Nc1ccc(Cl)c(Cl)c1 | 3.78 | 2.21 | -4.96
50 | COc1cccc2cc(C(=O)N[C@@H](CC(C)C)C(=O)N[C@H](C=NNC(=O)OC(C)(C)C)Cc3ccccc3)oc12 | 7.26 | 6.28 | 4.09
51 | CC(C)(C)c1nn(-c2ccccc2)c2[nH]c(=O)c(CNCCc3ccccc3)cc12 | 0.22 | -1.47 | -1.89
52 | CN(CC(=O)Nc1ccc(F)cc1)C(=O)c1ccc(-c2ccc(F)cc2)o1 | 5.1 | 7.16 | 5.24
53 | COc1ccc(NC(=O)/C=C/c2cc(F)cc(C(F)(F)F)c2)cc1OCCN(C(C)C)C(C)C | 9.32 | 9.92 | 6.4
54 | c1cc(CNC2CCN(CC3CCCCC3)CC2)cc(-n2ccnc2)c1 | -0.57 | -0.48 | 1.45
55 | c1ccc(N2CCN(c3cc(-c4cccnc4)nc(-c4ccncc4)n3)CC2)nc1 | 2.7 | 1.5 | 0.92
56 | Cn1cccc1CCNCc1ccc(-c2cccc(-c3nc4ccccc4[nH]3)c2)cc1 | 3.79 | 3.07 | 2.55
57 | CCc1c[nH]c2c(N3CCCC3=O)cc(C(=O)N[C@@H](Cc3ccccc3)[C@H](O)CNC(C)(C)c3cccc(OC)c3)cc12 | -0.15 | 1.3 | 1.9
58 | CN(CCCNc1ccc(C(=O)Nc2ccc(C(F)(F)F)cc2)cc1[N+](=O)[O-])Cc1ccccc1 | 1.17 | -0.19 | -3.45
59 | COc1ccc2nccc([C@@H](O)CN3CCC(NCc4cc5oc(=O)[nH]c5cc4F)CC3)c2c1 | 0.09 | 0.65 | 2.44
60 | O=C(Cc1c[nH]cn1)Nc1ccc(-c2cccc(-c3nc4cc(C(F)(F)F)ccc4[nH]3)c2)cc1 | -0.04 | 0.42 | 1.12
61 | CCOc1cc(C(=O)NC2CCN(Cc3ccccc3)CC2)ccc1-c1nc2cc(Cl)c(Cl)cc2[nH]1 | 2.82 | 5.07 | -0.27
62 | O=C(NCCN1CCC(NC(=O)c2ccc(-c3ccccn3)s2)CC1)c1ccc(Cl)c(Cl)c1 | 3.53 | 4.02 | 4.43
63 | Cc1[nH]c(C)c(-c2ccc(OCc3cc(C(F)(F)F)cc(C(F)(F)F)c3)nc2)c(=O)c1Br | 10.1 | 10.2 | 2.99
64 | CCN(CC)CCCNc1ncc2c(-c3ccc(NC(=O)Nc4cc(C(F)(F)F)ccc4F)cc3)nn(C)c2n1 | 4.51 | 4.18 | 4.62
65 | COC(=O)c1cccc(CNCc2ccc(-c3ccc(-c4nc5cc(C(F)(F)F)ccc5[nH]4)s3)cc2)c1 | 1.72 | 2.29 | 0.84
66 | OCCN1CCN(Cc2ccc(-c3ccc(-c4nc5ccccc5[nH]4)cc3)cc2)CC1 | 12.1 | 9.51 | 7.18
67 | CN1CCN(CCCN(Cc2ccc(-c3ccc(CNC4CCCC4)cc3)cc2)C(=O)CCC2CCCC2)CC1 | 76.5 | 79.8 | 5.69
68 | CC(C)CCN1CCCN(Cc2ccc(C(=O)Nc3ccc(Cl)cc3)cc2)CC1 | 11.1 | 11.3 | 11.6
69 | CCCCc1ccc(NC(=O)Nc2ccc3c(c2)CCNCC3)cc1 | 0.82 | 2.05 | 1.65
70 | Cc1cc(C(=O)NC2CCN(Cc3ccccc3)CC2)ccc1-c1nc2ccc(C(F)(F)F)cc2[nH]1 | 3.67 | 2.1 | 3.25
71 | COc1ccc2c(NN=Cc3ccncc3)ccnc2c1 | -0.81 | -0.51 | -0.6
72 | CCN(CC)CCn1c(=N)n(CC(O)c2ccc(Cl)c(Cl)c2)c2ccccc21 (stereo unspecified) | 7.87 | 5.43 | 12.9
